# Measured values as given in publication PMC5540273 (PLoS ONE, 2017).
# Experiments:
# Settings in all cases: concentration: 1 μM,replicates: in singlicate; n = 1
# [1] = system: CLK2
# [2] = system: CLK3
# [3] = system: CLK4
# [4] = system: CSF1R-autoinhibited
# [5] = system: CSF1R
# [6] = system: CSK
# [7] = system: CSNK1A1L
# [8] = system: CSNK1A1
# [9] = system: CSNK1D
# [10] = system: CSNK1E
# [11] = system: CSNK1G1
# [12] = system: CSNK1G2
# [13] = system: CSNK1G3
# [14] = system: CSNK2A1
# [15] = system: CSNK2A2
# [16] = system: T1, CTK
# T1 construct: gene MATK
# [17] = system: DAPK1
# [18] = system: DAPK2
# [19] = system: DAPK3
# [20] = system: T2, DCAMKL1
# T2 construct: gene DCLK1
# 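Also: KINOMEscan kinase panel screen.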
SMILES,%Inh [1] [%],%Inh [2] [%],%Inh [3] [%],%Inh [4] [%],%Inh [5] [%],%Inh [6] [%],%Inh [7] [%],%Inh [8] [%],%Inh [9] [%],%Inh [10] [%],%Inh [11] [%],%Inh [12] [%],%Inh [13] [%],%Inh [14] [%],%Inh [15] [%],%Inh [16] [%],%Inh [17] [%],%Inh [18] [%],%Inh [19] [%],%Inh [20] [%]
CCOC(=O)N1CCC(n2cnc(-c3ccc(F)cc3)c2-c2ccnc(N)n2)CC1 [SB-219952],0,2,2,22,70,11,74,97.8,94.8,99.7,4,12,0,19,9,0,25,0,0,22
O=C(Nc1n[nH]c2cc(-c3ccco3)ccc12)C1CC1 [SB-737447],22,19,0,0,0,10,0,18,0,0,0,0,15,31,68,34,0,7,10,7
O=C(Nc1cccc(Oc2ccc3nccn3n2)c1)Nc1cccc(C(F)(F)F)c1,0,0,0,0,99.8,12,3,0,2,11,0,0,26,0,3,49,14,0,0,0
O=C1NCCc2[nH]c(-c3ccncc3)cc21,94.8,32,94.6,0,5,10,73,95.7,96.6,98.1,51,93.7,83,64,59,24,77,66,81,16
CCn1c(-c2nonc2N)nc2cncc(Br)c21 [SB-738004],77,9,37,95.1,5,11,0,12,13,19,5,0,7,0,21,0,39,55,46,18
COc1ccc(Nc2nccc(N3CCC(NC(=O)c4cccc(C#N)c4)C3)n2)cc1 (stereo not shown) [GSK1379730],0,5,21,24,0,0,11,0,29,27,3,0,0,0,0,0,0,0,4,8
O=C(NOCC1CC1)c1cc(Br)c(F)c(F)c1Nc1ccc(I)cc1Cl,9,0,0,0,0,0,0,1,0,0,0,0,9,14,6,0,29,0,0,22
CSc1nccc(-c2c(-c3ccc(F)cc3)ncn2CCCN2CCOCC2)n1.Cl [SB-217146],0,0,18,0,0,0,0,6,54,10,0,0,0,0,15,40,16,0,0,37
N#Cc1cccc(C(=O)NC2CCN(c3ccnc(Nc4ccc(F)cc4)n3)C2)c1 (stereo not shown) [GSK1379708],0,0,1,2,1,24,1,0,17,1,0,4,6,0,0,0,0,0,11,0
COc1cc2nccc(Nc3ccc(Oc4ccccc4)cc3)c2cc1OC.Cl [GI261656],0,0,0,26,14,91.9,0,0,0,41,0,0,25,0,24,0,0,0,2,0
CS(=O)c1ccc(-c2coc3ccc(-c4n[nH]c(=O)o4)cc23)cc1 (stereo not shown),25,3,33,10,4,0,7,7,0,0,0,20,5,100,99.8,0,52,67,59,3
Cc1cccc(-c2nc(Nc3ccncc3)c3sccc3n2)n1 [GW869641],15,23,22,42,10,7,17,65,90,94.9,0,1,13,6,30,20,18,11,36,0
COc1cc2ncn(-c3cc(OCC4CCCCC4)c(C(N)=O)s3)c2cc1OC [GSK204559],2,5,33,0,19,0,22,0,10,0,12,9,32,1,22,0,35,30,64,2
NC(=O)Nc1sc(-c2ccc(F)cc2)cc1C(N)=O [GW789449],0,15,0,39,77,6,5,35,55,40,0,0,0,49,81,22,32,0,38,0
CCNCC(Cc1ccccc1)NC(=O)c1cc(Br)c(-c2ccnc3[nH]ccc23)s1.Cl.Cl (stereo not shown) [GSK1383280],71,47,59,0,55,6,6,0,32,39,8,5,46,87,71,0,7,9,28,42
Cl.Nc1n[nH]c2cc(-c3ccccn3)ccc12 [GSK2189892],0,18,31,0,8,0,0,0,0,21,11,0,31,0,0,0,0,0,19,19
COc1cc(Nc2nccc(N3CCC(NC(=O)c4cccc(C#N)c4)C3)n2)cc(OC)c1OC (stereo not shown) [GSK1379751],0,0,0,14,28,0,0,0,0,8,0,0,7,0,0,0,0,0,6,5
O=C(NCC1CC1)c1ccc(-c2cc(C(=O)NC3CC3)ccc2F)cc1 [GW810445],15,0,0,8,0,0,0,0,0,0,0,0,0,0,0,0,0,3,19,0
Cl.c1ccc(Oc2ccc(Nc3ccnc4cc(-c5ccc(CN6CCNCC6)o5)ccc34)cc2)nc1 [GW567142],0,15,0,0,43,72,0,0,16,40,0,0,32,0,3,10,19,0,21,11
CCCC(=O)Nc1n[nH]c2ncccc12 [SB-601436],0,22,0,0,0,8,4,0,0,2,0,0,7,1,0,30,0,0,0,0
CCn1c(-c2nonc2N)nc2cncc(CNC3CCNCC3)c21.Cl [SB-747651],17,7,56,0,10,0,19,0,26,21,24,0,0,0,0,0,41,0,27,7

SMILES,%Inh [1] [%],%Inh [2] [%],%Inh [3] [%],%Inh [4] [%],%Inh [5] [%],%Inh [6] [%],%Inh [7] [%],%Inh [8] [%],%Inh [9] [%],%Inh [10] [%],%Inh [11] [%],%Inh [12] [%],%Inh [13] [%],%Inh [14] [%],%Inh [15] [%],%Inh [16] [%],%Inh [17] [%],%Inh [18] [%],%Inh [19] [%],%Inh [20] [%]
Nc1nccc(-c2ccc3c(N)n[nH]c3c2)n1 [GSK1034945],88,44,95.3,0,0,0,5,0,17,29,0,0,19,41,64,0,45,0,19,12
CNC(=O)c1ccccc1Nc1nc(Nc2cccc(CS(C)(=O)=O)c2)ncc1C.O=CO [GSK1520489],94.6,86,98.9,90,99.8,95.1,63,46,25,20,27,61,26,92.3,98.6,38,89,57,81,37
Cc1n[nH]c2cc(Nc3ccnc(Nc4cccc(CN5CCOCC5)c4)n3)ccc12 [GW682569],3,11,0,68,87,27,0,0,10,19,0,0,22,31,27,0,58,25,68,4
CC(=O)Nc1ccc(-c2cc3ncnc(SCC(=O)O)c3s2)cc1,53,9,32,41,48,12,5,33,4,0,15,0,8,75,68,14,23,8,9,0
COC(=O)c1cccc(NC(=O)NC2CCN(c3ccnc(NCc4ccc(F)cc4)n3)CC2)c1 [GSK1379860],0,11,10,12,1,0,23,0,4,37,0,0,9,7,0,1,0,0,3,0
Cc1ccc(Nc2ccnc(Nc3ccc4c(c3)CS(=O)(=O)C4)n2)cc1O.Cl [GW579362],16,82,81,76,97.5,48,8,0,3,21,10,0,19,63,84,25,63,38,70,25
CN(c1ccc2c(c1)nc(NCc1ccc(F)cc1)n2C)c1ccnc(Nc2ccc(CS(C)(=O)=O)cc2)n1.Cl [GW813244],46,0,17,62,100,0,5,28,10,0,0,6,0,0,24,14,5,7,0,28
Cn1ccc2ncnc(Oc3ccc(NC(=O)Nc4cccc(C(F)(F)F)c4)c(Cl)c3)c21,1,0,0,18,99.5,15,0,0,0,0,0,3,0,0,5,0,89,0,0,46
Cc1ccc(C(=O)Nc2ccc(Oc3ccc4nc(NC(=O)C5CC5)cn4c3)c(F)c2)c(=O)n1-c1ccccc1,5,2,0,0,100,24,0,29,0,0,2,0,0,0,0,0,0,0,2,2
Cn1ccc2ncnc(Oc3ccc(NC(=O)Nc4ccnc(C(F)(F)F)c4)c(Cl)c3)c21,0,0,0,6,92.3,0,16,0,0,0,0,9,0,0,10,0,7,0,0,4
Cl.Cl.NC[C@H](CC1CCCCC1)NC(=O)c1ccc(-c2ccnc3[nH]ccc23)s1 [GSK1581428],82,63,90,0,85,0,69,77,80,82,29,72,64,8,0,9,49,12,32,0
NC(=O)c1ccc(-c2cc3ncnc(SCC(=O)O)c3s2)cc1,52,10,87,37,5,0,0,0,3,0,0,17,4,74,78,0,0,0,5,20
Cn1ccc2ncnc(Oc3ccc(NC(=O)Nc4cccc(C(F)(F)F)c4)c(F)c3)c21,9,4,0,0,99.9,0,0,39,22,13,9,20,0,0,0,0,1,0,13,12
O=C(Nc1ccc(Oc2ccc3nc(NC(=O)C4CC4)cn3n2)c(F)c1)c1cccn(-c2ccccc2)c1=O,0,0,0,0,100,0,15,39,0,0,0,0,30,0,0,0,0,0,14,4
C[C@@H]1CNc2c(sc3ccc4nc(-c5ccc(O)cc5)ccc4c23)C(=O)N1,98.2,50,95.7,7,4,0,84,95.4,63,55,29,38,32,48,43,43,35,34,26,37
CS(=O)(=O)c1cccc(CNc2nc(Nc3ccc4c(c3)[C@@H]3C[C@@H]4CNC3=O)ncc2C(F)(F)F)c1,6,0,0,22,5,0,0,0,0,0,0,23,81,34,64,0,27,0,9,48
COC(=O)c1cccc(NC(=O)NC2CCN(c3ccnc(Nc4cc(OC)c(OC)c(OC)c4)n3)C2)c1 (stereo not shown) [GSK1379767],0,0,8,34,26,0,0,28,0,13,16,0,19,1,29,0,2,0,21,4
Cc1ccc2c(-c3ccnc(Nc4ccc(C(F)(F)F)cc4)n3)cnn2n1 [GW819776],72,31,67,0,11,0,0,7,31,19,0,14,0,18,35,24,19,0,25,34
O=C(Nc1cccc(C(F)(F)F)c1)c1cccc(Oc2ccc3nccn3n2)c1,0,0,4,16,100,0,0,0,11,0,1,10,1,0,0,69,0,0,0,0
C[C@@H](Oc1cc(-n2cnc3cc(-c4cnn(C)c4)ccc32)sc1C(N)=O)c1ccccc1Cl [GSK580432],23,23,34,0,80,3,1,7,0,0,30,0,15,7,67,0,75,43,34,10
